# Columns and labels:
# Assay in all cases: DAPPL (digital affinity profiling via proximity ligation, sequencing); 10 mM Tris-HCl pH 7.5, 50 mM NaCl, 1 mM DTT, 4% glycerol, room temperature, 30 min; GST-TFs on glutathione beads, 16-mer random dsDNA library, 0.1% formaldehyde crosslink after washing; high values mean tight binding
# FLI1 = molecular target: T1, FLI1 (Homo sapiens, UniProt Q01543 1-452); settings: protein: recombinant; tags: N-terminal GST; dsDNA, one strand shown
# T1 sequence: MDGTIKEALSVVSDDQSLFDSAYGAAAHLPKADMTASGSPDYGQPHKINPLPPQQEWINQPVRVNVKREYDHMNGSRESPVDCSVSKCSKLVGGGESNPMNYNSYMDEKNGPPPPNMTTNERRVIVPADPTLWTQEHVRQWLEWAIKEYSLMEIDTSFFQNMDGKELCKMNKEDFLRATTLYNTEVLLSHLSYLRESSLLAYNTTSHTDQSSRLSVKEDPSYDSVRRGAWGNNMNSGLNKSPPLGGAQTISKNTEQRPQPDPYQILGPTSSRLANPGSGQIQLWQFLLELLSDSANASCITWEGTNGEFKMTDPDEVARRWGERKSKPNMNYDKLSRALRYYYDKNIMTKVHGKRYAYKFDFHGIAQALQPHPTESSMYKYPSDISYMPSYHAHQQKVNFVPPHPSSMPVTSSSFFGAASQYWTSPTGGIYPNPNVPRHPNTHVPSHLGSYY
# Summary of the method: (§1)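 Beads coated with glutathione captured GST-fused human transcription factors that had been expressed in yeast, and the factors were then given DNA barcodes and pooled with a tag-only sample. The pools were incubated with 200 nmole of a random double-stranded 16-mer DNA library in Tris/NaCl/DTT/glycerol buffer for 30 min at room temperature, washed, crosslinked with 0.1% formaldehyde and proximity-ligated with BsaI/T4 ligase at 37 °C for 1 h. PCR amplification and Illumina NextSeq500 sequencing came last. Binding signal is each hexamer's read frequency for a factor divided by its frequency for the tag-only sample.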
# ELK1 = molecular target: T2, ELK1 (Homo sapiens, UniProt P19419 1-428); settings: protein: recombinant; tags: N-terminal GST; dsDNA, one strand shown
# T2 sequence: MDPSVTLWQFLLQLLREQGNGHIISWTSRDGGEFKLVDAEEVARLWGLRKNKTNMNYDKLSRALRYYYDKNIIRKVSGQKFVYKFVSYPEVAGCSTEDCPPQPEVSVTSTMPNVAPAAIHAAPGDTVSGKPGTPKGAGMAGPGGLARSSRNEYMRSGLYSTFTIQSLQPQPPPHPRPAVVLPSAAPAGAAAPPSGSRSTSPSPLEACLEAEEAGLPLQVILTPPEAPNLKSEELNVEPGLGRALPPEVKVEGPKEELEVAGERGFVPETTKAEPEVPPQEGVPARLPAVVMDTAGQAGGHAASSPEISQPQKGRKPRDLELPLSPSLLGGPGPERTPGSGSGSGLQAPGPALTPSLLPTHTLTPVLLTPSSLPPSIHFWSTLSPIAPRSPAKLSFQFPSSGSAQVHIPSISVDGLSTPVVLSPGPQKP
# Summary of the method: as §1
# GABPA = molecular target: T3, GABPA (Homo sapiens, UniProt Q06546 1-454); settings: protein: recombinant; tags: N-terminal GST; dsDNA, one strand shown
# T3 sequence: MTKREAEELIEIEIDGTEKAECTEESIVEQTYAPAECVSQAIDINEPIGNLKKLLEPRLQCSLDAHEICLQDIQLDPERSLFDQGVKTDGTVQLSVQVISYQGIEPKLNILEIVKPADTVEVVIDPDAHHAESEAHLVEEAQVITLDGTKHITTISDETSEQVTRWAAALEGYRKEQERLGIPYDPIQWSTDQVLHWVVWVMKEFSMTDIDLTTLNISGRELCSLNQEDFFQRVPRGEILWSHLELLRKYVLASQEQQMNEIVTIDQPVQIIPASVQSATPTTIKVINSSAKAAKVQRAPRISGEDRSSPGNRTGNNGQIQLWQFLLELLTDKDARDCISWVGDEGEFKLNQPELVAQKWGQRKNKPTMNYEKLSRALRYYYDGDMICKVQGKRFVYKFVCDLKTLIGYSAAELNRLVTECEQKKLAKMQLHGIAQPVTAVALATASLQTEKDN
# Summary of the method: as §1
# ERG = molecular target: T4, ERG (Homo sapiens, UniProt P11308 1-479); settings: protein: recombinant; tags: N-terminal GST; dsDNA, one strand shown
# T4 sequence: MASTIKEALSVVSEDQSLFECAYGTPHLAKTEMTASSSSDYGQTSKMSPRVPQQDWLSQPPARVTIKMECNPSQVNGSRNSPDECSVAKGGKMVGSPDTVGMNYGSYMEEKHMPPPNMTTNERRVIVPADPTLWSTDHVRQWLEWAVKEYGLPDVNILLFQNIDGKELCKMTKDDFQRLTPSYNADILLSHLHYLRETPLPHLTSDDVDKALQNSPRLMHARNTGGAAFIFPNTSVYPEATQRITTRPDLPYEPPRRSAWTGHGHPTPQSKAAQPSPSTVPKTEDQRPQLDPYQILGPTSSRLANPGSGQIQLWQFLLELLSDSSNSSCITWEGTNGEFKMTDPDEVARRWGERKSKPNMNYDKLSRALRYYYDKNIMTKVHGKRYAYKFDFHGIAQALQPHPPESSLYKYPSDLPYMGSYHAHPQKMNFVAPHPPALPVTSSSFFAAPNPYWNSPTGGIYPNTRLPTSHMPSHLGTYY
# Summary of the method: as §1
# ELF1 = ELF1 (Homo sapiens, UniProt P32519 1-619); settings: protein: recombinant; tags: N-terminal GST; dsDNA, one strand shown
# Summary of the method: as §1
# EHF = molecular target: T5, EHF (Homo sapiens, UniProt Q9NZC4 1-300); settings: protein: recombinant; tags: N-terminal GST; dsDNA, one strand shown
# T5 sequence: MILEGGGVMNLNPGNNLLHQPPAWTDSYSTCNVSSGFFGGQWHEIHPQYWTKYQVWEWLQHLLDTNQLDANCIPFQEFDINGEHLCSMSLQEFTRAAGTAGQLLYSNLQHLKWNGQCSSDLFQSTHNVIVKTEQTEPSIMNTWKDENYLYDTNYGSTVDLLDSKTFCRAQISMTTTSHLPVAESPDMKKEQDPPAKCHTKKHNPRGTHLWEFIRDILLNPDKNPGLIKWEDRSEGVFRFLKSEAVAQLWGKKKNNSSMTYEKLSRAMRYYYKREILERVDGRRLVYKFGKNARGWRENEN
# Summary of the method: as §1
# SPI1 = SPI1 (Homo sapiens, UniProt P17947 1-270); settings: protein: recombinant; tags: N-terminal GST; dsDNA, one strand shown
# Summary of the method: as §1
# SPIB = SPIB (Homo sapiens, UniProt Q01892 1-262); settings: protein: recombinant; tags: N-terminal GST; dsDNA, one strand shown
# Summary of the method: as §1
# ELK3 = molecular target: T6, ELK3 (Homo sapiens, UniProt P41970 1-407); settings: protein: recombinant; tags: N-terminal GST; dsDNA, one strand shown
# T6 sequence: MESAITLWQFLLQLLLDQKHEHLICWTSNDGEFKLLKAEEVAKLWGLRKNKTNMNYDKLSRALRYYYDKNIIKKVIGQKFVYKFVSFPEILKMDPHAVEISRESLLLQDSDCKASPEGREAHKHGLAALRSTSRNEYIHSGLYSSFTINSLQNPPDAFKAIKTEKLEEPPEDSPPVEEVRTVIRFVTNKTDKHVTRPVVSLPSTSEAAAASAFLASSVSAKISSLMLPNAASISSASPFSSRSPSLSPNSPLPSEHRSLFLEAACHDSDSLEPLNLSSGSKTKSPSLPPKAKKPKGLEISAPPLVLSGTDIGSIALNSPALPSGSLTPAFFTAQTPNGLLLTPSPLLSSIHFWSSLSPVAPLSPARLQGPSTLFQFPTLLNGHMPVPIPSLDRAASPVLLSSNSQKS
# Summary of the method: as §1
# FEV = molecular target: T7, FEV (Homo sapiens, UniProt Q99581 1-238); settings: protein: recombinant; tags: N-terminal GST; dsDNA, one strand shown
# T7 sequence: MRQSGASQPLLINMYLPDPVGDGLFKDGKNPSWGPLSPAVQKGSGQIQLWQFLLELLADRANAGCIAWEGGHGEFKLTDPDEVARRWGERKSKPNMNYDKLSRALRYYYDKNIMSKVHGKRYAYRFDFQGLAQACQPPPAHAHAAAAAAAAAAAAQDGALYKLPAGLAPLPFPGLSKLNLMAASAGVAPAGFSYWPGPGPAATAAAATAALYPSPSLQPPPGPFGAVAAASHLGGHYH
# Summary of the method: as §1
# ETV5 = ETV5 (Homo sapiens, UniProt P41161 1-510); settings: protein: recombinant; tags: N-terminal GST; dsDNA, one strand shown
# Summary of the method: as §1
# HSF1 = HSF1 (Homo sapiens, UniProt Q00613 1-529); settings: protein: recombinant; tags: N-terminal GST; chain copies: 3; dsDNA, one strand shown
# Summary of the method: as §1
# SPIC = molecular target: T8, SPIC (Homo sapiens, UniProt Q8N5J4 1-248); settings: protein: recombinant; tags: N-terminal GST; dsDNA, one strand shown
# T8 sequence: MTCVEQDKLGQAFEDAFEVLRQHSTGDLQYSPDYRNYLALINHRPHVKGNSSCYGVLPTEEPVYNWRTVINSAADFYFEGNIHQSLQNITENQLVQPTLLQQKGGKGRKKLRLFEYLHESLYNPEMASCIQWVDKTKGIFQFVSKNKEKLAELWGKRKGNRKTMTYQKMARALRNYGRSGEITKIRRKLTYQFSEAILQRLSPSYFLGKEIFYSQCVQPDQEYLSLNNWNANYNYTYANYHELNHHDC
# Summary of the method: as §1
# ELF4 = ELF4 (Homo sapiens, UniProt Q99607 1-663); settings: protein: recombinant; tags: N-terminal GST; dsDNA, one strand shown
# Summary of the method: as §1
# ELK4 = molecular target: T9, ELK4 (Homo sapiens, UniProt P28324-2 1-405); settings: protein: recombinant; tags: N-terminal GST; dsDNA, one strand shown
# T9 sequence: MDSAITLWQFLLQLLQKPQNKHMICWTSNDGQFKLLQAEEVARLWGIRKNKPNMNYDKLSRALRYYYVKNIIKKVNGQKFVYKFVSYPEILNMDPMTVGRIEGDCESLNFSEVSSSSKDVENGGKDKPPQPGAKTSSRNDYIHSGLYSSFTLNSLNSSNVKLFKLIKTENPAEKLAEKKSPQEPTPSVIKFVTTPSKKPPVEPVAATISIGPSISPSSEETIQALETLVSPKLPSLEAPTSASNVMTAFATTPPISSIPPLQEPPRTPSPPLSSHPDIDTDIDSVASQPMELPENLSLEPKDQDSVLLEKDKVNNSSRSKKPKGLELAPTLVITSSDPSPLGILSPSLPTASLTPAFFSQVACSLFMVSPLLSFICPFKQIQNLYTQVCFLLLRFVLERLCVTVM
# Summary of the method: as §1
# ETV2 = molecular target: T10, ETV2 (Homo sapiens, UniProt O00321 1-342); settings: protein: recombinant; tags: N-terminal GST; dsDNA, one strand shown
# T10 sequence: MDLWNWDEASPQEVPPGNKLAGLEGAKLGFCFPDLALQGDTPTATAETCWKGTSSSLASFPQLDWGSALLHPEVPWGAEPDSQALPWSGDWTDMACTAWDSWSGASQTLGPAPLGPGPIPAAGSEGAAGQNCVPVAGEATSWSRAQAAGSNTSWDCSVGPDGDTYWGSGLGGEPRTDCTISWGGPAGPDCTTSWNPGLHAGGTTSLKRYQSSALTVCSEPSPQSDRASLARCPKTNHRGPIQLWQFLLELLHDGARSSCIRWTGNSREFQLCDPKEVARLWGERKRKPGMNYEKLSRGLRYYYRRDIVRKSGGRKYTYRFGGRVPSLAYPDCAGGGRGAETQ
# Summary of the method: as §1
# ELF3 = molecular target: T11, ELF3 (Homo sapiens, UniProt P78545 1-371); settings: protein: recombinant; tags: N-terminal GST; dsDNA, one strand shown
# T11 sequence: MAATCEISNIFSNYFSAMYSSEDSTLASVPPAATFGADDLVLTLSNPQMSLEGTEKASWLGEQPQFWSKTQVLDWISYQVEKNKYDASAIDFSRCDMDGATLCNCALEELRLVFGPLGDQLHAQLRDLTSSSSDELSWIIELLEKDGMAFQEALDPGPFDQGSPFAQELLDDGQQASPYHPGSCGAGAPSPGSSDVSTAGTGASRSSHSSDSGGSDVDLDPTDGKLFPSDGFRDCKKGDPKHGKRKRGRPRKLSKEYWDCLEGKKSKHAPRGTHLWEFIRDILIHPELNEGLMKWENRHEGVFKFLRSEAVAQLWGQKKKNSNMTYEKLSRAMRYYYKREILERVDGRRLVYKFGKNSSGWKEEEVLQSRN
# Summary of the method: as §1
# CRX = CRX (Homo sapiens, UniProt O43186 1-299); settings: protein: recombinant; tags: N-terminal GST; dsDNA, one strand shown
# Summary of the method: as §1
# ETV1 = ETV1 (Homo sapiens, UniProt P50549 1-477); settings: protein: recombinant; tags: N-terminal GST; dsDNA, one strand shown
# Summary of the method: as §1
# Sequence of ETV5 (P41161 whole entry): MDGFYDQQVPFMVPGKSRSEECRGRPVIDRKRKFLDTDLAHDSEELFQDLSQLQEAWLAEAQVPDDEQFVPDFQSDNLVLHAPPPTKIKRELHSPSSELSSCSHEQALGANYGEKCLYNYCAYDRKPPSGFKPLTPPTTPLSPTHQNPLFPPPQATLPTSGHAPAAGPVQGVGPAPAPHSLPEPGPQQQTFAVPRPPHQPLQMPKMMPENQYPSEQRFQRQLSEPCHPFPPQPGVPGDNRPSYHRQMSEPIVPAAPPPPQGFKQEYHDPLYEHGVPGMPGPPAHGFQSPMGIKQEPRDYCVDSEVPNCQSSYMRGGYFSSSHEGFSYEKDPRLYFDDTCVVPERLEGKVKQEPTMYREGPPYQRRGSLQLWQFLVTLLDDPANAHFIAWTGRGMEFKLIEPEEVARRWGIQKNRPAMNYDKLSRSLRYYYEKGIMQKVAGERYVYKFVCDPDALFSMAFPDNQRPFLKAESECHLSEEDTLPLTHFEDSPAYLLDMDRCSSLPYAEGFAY
# Sequence of ELF1 (P32519 whole entry): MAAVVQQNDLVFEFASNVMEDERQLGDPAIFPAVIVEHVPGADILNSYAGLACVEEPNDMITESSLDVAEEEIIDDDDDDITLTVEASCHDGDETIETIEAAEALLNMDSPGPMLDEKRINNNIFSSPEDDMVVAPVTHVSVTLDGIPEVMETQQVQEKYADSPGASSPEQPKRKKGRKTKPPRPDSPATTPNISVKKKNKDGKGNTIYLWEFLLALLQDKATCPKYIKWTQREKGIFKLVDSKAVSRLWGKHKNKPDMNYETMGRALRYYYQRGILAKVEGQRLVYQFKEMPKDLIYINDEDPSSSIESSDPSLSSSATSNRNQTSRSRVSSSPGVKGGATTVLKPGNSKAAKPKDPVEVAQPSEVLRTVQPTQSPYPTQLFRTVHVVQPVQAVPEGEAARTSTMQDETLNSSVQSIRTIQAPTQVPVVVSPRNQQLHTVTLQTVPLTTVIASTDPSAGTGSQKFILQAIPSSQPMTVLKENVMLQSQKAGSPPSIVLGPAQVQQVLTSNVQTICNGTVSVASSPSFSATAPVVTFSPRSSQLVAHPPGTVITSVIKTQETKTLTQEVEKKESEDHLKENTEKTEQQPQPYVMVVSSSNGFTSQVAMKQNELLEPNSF
# Sequence of ELF4 (Q99607 whole entry): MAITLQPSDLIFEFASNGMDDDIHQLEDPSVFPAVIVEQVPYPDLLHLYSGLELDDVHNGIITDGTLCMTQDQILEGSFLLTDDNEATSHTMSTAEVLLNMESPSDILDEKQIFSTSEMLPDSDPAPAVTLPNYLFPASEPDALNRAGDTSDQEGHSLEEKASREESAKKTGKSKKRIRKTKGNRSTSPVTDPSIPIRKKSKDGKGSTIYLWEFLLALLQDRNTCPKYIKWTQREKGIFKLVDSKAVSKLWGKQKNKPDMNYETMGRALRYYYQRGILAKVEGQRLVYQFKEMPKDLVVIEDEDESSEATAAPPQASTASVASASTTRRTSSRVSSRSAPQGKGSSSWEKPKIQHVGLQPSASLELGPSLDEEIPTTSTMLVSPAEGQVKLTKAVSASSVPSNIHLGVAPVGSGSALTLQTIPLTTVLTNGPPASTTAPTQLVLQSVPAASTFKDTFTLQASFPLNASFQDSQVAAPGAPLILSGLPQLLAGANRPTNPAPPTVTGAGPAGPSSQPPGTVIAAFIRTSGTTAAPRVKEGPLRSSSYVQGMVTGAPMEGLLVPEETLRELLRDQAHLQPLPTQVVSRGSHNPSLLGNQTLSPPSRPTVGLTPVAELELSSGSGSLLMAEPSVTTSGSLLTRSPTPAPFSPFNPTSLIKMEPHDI
# Sequence of CRX (O43186 whole entry): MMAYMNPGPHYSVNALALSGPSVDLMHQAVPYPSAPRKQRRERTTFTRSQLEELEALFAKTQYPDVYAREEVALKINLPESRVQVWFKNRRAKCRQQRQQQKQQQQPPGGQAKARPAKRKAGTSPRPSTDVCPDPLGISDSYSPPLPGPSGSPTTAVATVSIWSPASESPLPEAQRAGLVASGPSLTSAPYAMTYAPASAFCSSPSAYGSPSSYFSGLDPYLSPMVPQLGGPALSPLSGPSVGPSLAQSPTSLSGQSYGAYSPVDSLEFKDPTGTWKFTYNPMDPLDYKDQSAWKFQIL
# Sequence of HSF1 (Q00613 whole entry): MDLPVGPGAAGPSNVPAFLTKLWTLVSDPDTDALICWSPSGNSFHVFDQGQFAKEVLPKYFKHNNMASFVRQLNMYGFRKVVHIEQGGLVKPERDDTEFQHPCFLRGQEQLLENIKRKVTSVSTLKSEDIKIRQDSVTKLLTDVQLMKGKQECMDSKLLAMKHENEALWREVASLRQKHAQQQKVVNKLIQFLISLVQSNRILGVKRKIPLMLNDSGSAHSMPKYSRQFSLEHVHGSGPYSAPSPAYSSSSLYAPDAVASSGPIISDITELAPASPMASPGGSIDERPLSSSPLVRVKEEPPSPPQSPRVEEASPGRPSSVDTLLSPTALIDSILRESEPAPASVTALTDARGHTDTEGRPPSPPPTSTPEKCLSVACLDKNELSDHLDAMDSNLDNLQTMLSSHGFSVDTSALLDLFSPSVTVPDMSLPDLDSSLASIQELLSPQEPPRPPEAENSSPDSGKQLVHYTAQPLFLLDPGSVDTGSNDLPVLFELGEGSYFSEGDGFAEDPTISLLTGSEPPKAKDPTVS
# Sequence of ETV1 (P50549 whole entry): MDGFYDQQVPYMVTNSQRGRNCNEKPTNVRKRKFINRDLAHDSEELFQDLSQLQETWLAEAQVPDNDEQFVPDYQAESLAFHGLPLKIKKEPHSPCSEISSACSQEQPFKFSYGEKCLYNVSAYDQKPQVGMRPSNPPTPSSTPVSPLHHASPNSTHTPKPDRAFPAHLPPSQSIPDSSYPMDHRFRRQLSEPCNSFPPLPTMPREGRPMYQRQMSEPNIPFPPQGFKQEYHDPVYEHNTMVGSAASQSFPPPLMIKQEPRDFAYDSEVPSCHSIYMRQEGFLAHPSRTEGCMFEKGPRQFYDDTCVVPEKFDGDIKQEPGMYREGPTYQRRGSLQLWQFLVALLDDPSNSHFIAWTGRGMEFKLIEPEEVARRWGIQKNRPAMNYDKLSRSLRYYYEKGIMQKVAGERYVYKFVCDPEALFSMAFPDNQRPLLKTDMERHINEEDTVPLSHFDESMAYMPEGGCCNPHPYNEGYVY
# Sequence of SPIB (Q01892 whole entry): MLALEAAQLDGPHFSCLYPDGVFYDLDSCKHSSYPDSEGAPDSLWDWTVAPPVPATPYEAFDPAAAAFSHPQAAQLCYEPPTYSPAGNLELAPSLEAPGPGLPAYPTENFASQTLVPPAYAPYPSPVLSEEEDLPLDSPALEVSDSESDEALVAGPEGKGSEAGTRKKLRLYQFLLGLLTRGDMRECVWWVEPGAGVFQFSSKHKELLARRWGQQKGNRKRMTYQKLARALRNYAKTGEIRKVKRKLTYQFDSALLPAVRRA
sequence,measurement,setting,value
ATCGAT,binding signal,FLI1,"1.16 fold enrichment (6-mer frequency, TF over GST control)"
same,binding signal,ELK1,"1.1 fold enrichment (6-mer frequency, TF over GST control)"
same,binding signal,GABPA,"1.19 fold enrichment (6-mer frequency, TF over GST control)"
same,binding signal,ERG,"1.15 fold enrichment (6-mer frequency, TF over GST control)"
same,binding signal,ELF1,"1.15 fold enrichment (6-mer frequency, TF over GST control)"
same,binding signal,EHF,"1.19 fold enrichment (6-mer frequency, TF over GST control)"
same,binding signal,SPI1,"1.21 fold enrichment (6-mer frequency, TF over GST control)"
same,binding signal,SPIB,"1.12 fold enrichment (6-mer frequency, TF over GST control)"
same,binding signal,ELK3,"1.1 fold enrichment (6-mer frequency, TF over GST control)"
same,binding signal,FEV,"1.02 fold enrichment (6-mer frequency, TF over GST control)"
same,binding signal,ETV5,"1.17 fold enrichment (6-mer frequency, TF over GST control)"
same,binding signal,HSF1,"1.26 fold enrichment (6-mer frequency, TF over GST control)"
same,binding signal,SPIC,"1.2 fold enrichment (6-mer frequency, TF over GST control)"
same,binding signal,ELF4,"1.17 fold enrichment (6-mer frequency, TF over GST control)"
same,binding signal,ELK4,"1.23 fold enrichment (6-mer frequency, TF over GST control)"
same,binding signal,ETV2,"1.08 fold enrichment (6-mer frequency, TF over GST control)"
same,binding signal,ELF3,"1.19 fold enrichment (6-mer frequency, TF over GST control)"
same,binding signal,CRX,"1.25 fold enrichment (6-mer frequency, TF over GST control)"
same,binding signal,ETV1,"1.07 fold enrichment (6-mer frequency, TF over GST control)"
